# Results as given in the supplement of paper PMC8728848.
# Many of the other results were omitted from the sample, so the strongest signals are more common in it than they were.
# Legend:
# Experiment in all cases: glycan array binding signal (z-score within array); higher = stronger binding
# Conditions in all cases: glycan notation: IUPAC condensed, linker removed
# [1] = tested on: Man(a1-3)[Man(a1-6)]Man(a1-6)[Man(a1-2)Man(a1-3)]Man(b1-4)GlcNAc(b1-4)GlcNAc
# Summary of the method: (§1)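 Negative Z-scores can be read as non-binding. The Z-score is calculated within each array and then averaged across arrays of one protein sequence at different concentrations or buffers and across linkers. Arrays, 3228 in all, were curated from the Consortium for Functional Glycomics database and kept only where the protein sequence was available.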
# [2] = tested on: Neu5Ac(a2-3)Gal(b1-3)GlcNAc(b1-3)Gal(b1-3)GlcNAc
# Summary of the method: as §1
# [3] = tested on: Neu5Ac(a2-3)Gal(b1-4)GlcNAc(b1-2)Man(a1-3)[Neu5Ac(a2-3)Gal(b1-4)GlcNAc(b1-2)Man(a1-6)]Man(b1-4)GlcNAc(b1-4)[Fuc(a1-6)]GlcNAc
# Summary of the method: as §1
# Man(a1-3)[Man(a1-6)]Man = tested on: Man(a1-3)[Man(a1-6)]Man
# Summary of the method: as §1
# [4] = tested on: Man(a1-3)[Man(a1-6)]Man(b1-4)GlcNAc(b1-4)[Fuc(a1-6)]GlcNAc
# Summary of the method: as §1
# Man(b1-4)GlcNAc = tested on: Man(b1-4)GlcNAc
# Summary of the method: as §1
# MurNAc(b1-4)GlcNAc = tested on: MurNAc(b1-4)GlcNAc
# Summary of the method: as §1
# [5] = tested on: Neu5Ac(a2-3)Gal(b1-3)GlcNAc(b1-6)GalNAc
# Summary of the method: as §1
# [6] = tested on: Neu5Ac(a2-3)Gal(b1-4)GlcNAc(b1-2)Man
# Summary of the method: as §1
# [7] = tested on: Neu5Ac(a2-3)Gal(b1-3)GalNAc(b1-4)[Neu5Ac(a2-3)]Gal(b1-4)Glc
# Summary of the method: as §1
# [8] = tested on: Neu5Ac(a2-3)Gal(b1-3)GalNAc(b1-4)[Neu5Ac(a2-8)Neu5Ac(a2-3)]Gal(b1-4)Glc
# Summary of the method: as §1
# [9] = tested on: Neu5Ac(a2-3)Gal(b1-3)GlcNAc(b1-4)Gal(b1-4)Glc
# Summary of the method: as §1
# [10] = tested on: Neu5Ac(a2-3)Gal(b1-4)GlcNAc(b1-2)Man(a1-3)[GlcNAc(b1-4)][Neu5Ac(a2-3)Gal(b1-4)GlcNAc(b1-2)Man(a1-6)]Man(b1-4)GlcNAc(b1-4)GlcNAc
# Summary of the method: as §1
# [11] = tested on: Neu5Ac(a2-3)Gal(b1-4)GlcNAc(b1-2)Man(a1-3)[Neu5Ac(a2-6)Gal(b1-4)GlcNAc(b1-2)Man(a1-6)]Man(b1-4)GlcNAc(b1-4)GlcNAc
# Summary of the method: as §1
# [12] = tested on: Neu5Ac(a2-3)Gal(b1-3)GalNAc
# Summary of the method: as §1
# [13] = tested on: Neu5Ac(a2-3)Gal(b1-3)GlcNAc6S
# Summary of the method: as §1
# [14] = tested on: Neu5Ac(a2-3)Gal(b1-3)[Neu5Ac(a2-6)]GalNAc
# Summary of the method: as §1
# [15] = tested on: Neu5Ac(a2-3)Gal(b1-3)GlcNAc(b1-3)Gal(b1-4)GlcNAc
# Summary of the method: as §1
# [16] = tested on: Neu5Ac(a2-3)Gal(b1-3)[Fuc(a1-4)]GlcNAc
# Summary of the method: as §1
substance,measurement,setting,value
AgI/IIC123-GFP (Streptococcus mutans),glycan array binding signal (z-score),[1],-0.159
same,glycan array binding signal (z-score),[2],-0.456
same,glycan array binding signal (z-score),[3],-0.442
"Wza (Escherichia coli), P0A930",glycan array binding signal (z-score),[1],0.776
same,glycan array binding signal (z-score),Man(a1-3)[Man(a1-6)]Man,1.81
Epa22,glycan array binding signal (z-score),[4],-0.324
LcI (Legionella pneumophila),glycan array binding signal (z-score),Man(b1-4)GlcNAc,0.079
same,glycan array binding signal (z-score),MurNAc(b1-4)GlcNAc,0.332
same,glycan array binding signal (z-score),[5],3.77
same,glycan array binding signal (z-score),[6],2.16
AgI/II Vhelical-GFP (Streptococcus mutans),glycan array binding signal (z-score),[7],0.244
same,glycan array binding signal (z-score),[8],-0.256
same,glycan array binding signal (z-score),[9],-0.297
same,glycan array binding signal (z-score),[10],0.396
same,glycan array binding signal (z-score),[11],-0.182
"GspB (Streptococcus gordonii), Q939N5",glycan array binding signal (z-score),[12],4.52
same,glycan array binding signal (z-score),[13],-0.2
same,glycan array binding signal (z-score),[14],3.61
"BambL (Burhholderia ambifaria), Q0B4G1",glycan array binding signal (z-score),[15],-0.316
"SiiE (Salmonella typhimurium), A0A0H3NVH0",glycan array binding signal (z-score),[15],-0.888
Actinohivin (Actinomycete K97),glycan array binding signal (z-score),[13],-0.191
same,glycan array binding signal (z-score),[16],-0.196
"MIC3-MAR1b (Eimeria tenella), B6VCV4",glycan array binding signal (z-score),[14],-0.355
